Compound activity (PubChem)
Vaccinia mCherry: qHTS for Stage-Specific Inhibitors of Vaccinia Orthopoxvirus: mCherry Reporter Primary qHTS; 310,000 tested, 0.63% active; AID 720579, 2013; Vaccinia virus mCherry reporter infection, fluorescence; Potency, µM (highest dose often 36.5 µM), actives largely listed as inhibitors; calls by dose curve; tested in A549 cells; note: nearly all actives have a fitted effect of over 35% in size
Pf growth 96h: Primary qHTS for delayed death inhibitors of the malarial parasite plastid, 96 hour incubation; AID 504834, 2011; P. falciparum luciferase reporter growth, 96 h; 320,000 tested, 6.9% active; Potency, µM (highest dose often 28.7 µM), most hits filed as inhibitors
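96 h incubation, 37 C, 5% CO2, of luciferase-reporter P. falciparum-infected RBCs (2% hematocrit, 0.05% parasitemia final) with test compounds; endpoint luminescence.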
Pf growth 48h: Primary qHTS for delayed death inhibitors of the malarial parasite plastid, 48 hour incubation | Potency, µM (highest dose often 28.7 µM), actives largely listed as inhibitors | 310,000 tested, 5.9% active | P. falciparum luciferase growth in erythrocytes, 48 h
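A one-generation exposure of luciferase-tagged malaria parasites in RPMI 1640/Albumax erythrocyte culture, 37 C and 5% CO2. Inhibition is inferred from decreased luminescence after adding detection reagent.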
NS1 inh: qHTS Assay for Inhibitors of Influenza NS1 Protein Function; Potency, µM (series often up to 46.1 µM); 270,000 tested, 0.4% active; calls by dose curve; note: actives are rising curves; nearly all actives have a fitted effect of over 50% in size
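Compounds were scored for reversing the slow growth caused by influenza A NS1 in S. cerevisiae, measured by optical density at 600 nm. Assay medium contained 2% galactose at pH 6.0; NS1-free yeast of the same strain were the positive control.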
HCV inhibitor: qHTS Assay for Inhibitors of Hepatitis C Virus (HCV); 340,000 tested, 3.4% active; Huh7.5.1 HCVcc-Cre infection, luciferase reporter, 44 h; Potency, µM (titrated, usually from 41.8 µM), usual class: inhibitors; AID 651820, 2012
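After 44 h co-culture of compound, cells and HCVcc-Cre (~0.5 moi), substrate is added for 15 min at room temperature and luciferase measured over 15 sec. Cells were seeded at 1,000/well and pre-cultured 4 h.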
VACV Venus inh: qHTS for Stage-Specific Inhibitors of Vaccinia Orthopoxvirus: Venus Reporter Primary qHTS. 330,000 tested, 0.46% active. Vaccinia virus Venus reporter expression, fluorescence. Potency, µM (titrated, usually from 36.5 µM), usual class: inhibitors; calls by dose curve; tested in A549 cells; note: nearly all actives have a fitted effect of over 30% in size
Each line names hits and unclear results; the compound was inactive in the other large screens. Shown are actives, neighbours in structure and some others; about 11% of the full set was active somewhere. Unless noted, calls come from the whole dose curve; as a rule, active = well fitted inhibition curve with a large enough effect; inconclusive = small, poorly fitted or top-dose-only effect, or another doubt; inactive = no such curve, though single readings can be large or run the other way.

Cc1ccc2c(c1)S/C(=C/c1ccc[n+](CCO)c1)N2C	Pf growth 48h inconclusive, HCV inhibitor 1.6µM (no result: NS1 inh)
CC(C)N=C(N)/N=C(\N)Nc1ccc(Cl)cc1	Pf growth 96h 0.36µM, Pf growth 48h 2.9µM (no result: Vaccinia mCherry, NS1 inh, HCV inhibitor, VACV Venus inh)
CCOC(=O)c1c(-c2ccc(F)cc2)csc1NC(=O)c1c(-c2ccccc2)noc1C	Vaccinia mCherry inconclusive, Pf growth 48h inconclusive, HCV inhibitor inconclusive
Cc1ccc(CSc2nn3c(=O)c(C)nnc3s2)cc1	Pf growth 96h inconclusive, Pf growth 48h 8.3µM
COc1cc(C2c3c(oc4c(C)cc(C)cc4c3=O)C(=O)N2Cc2cccnc2)ccc1O (configuration not stated)	NS1 inh inconclusive (no result: Vaccinia mCherry, Pf growth 96h, Pf growth 48h, VACV Venus inh)
COc1ccc(-c2csc(N(CCCN3CCOCC3)C(=O)c3ccco3)n2)cc1	Pf growth 48h inconclusive, HCV inhibitor 10µM (no result: Vaccinia mCherry, VACV Venus inh)
Cc1cccc(CN2CCc3c(OCC(=O)N4CCCc5ccccc54)cccc3C2=O)c1	Vaccinia mCherry inconclusive, Pf growth 96h inconclusive, Pf growth 48h 12µM, HCV inhibitor inconclusive, VACV Venus inh inconclusive
COc1ccc(NC(=O)c2ccc(-c3nn(C)c(=O)c4ccccc34)cc2)cc1	none
COc1ccccc1N(C)S(=O)(=O)c1ccc(Cl)c(C(=O)NCC2(N(C)C)CCCCC2)c1	Pf growth 96h 9.28µM, Pf growth 48h inconclusive, HCV inhibitor inconclusive (no result: NS1 inh)
NC1=NC[C@H](Cc2ccc(O)cc2)N1CCc1cccc(F)c1	Pf growth 96h 2.3µM, Pf growth 48h 13µM
O=C(O)CCN1C(=O)c2ccc(NC(=O)CCc3ccccc3)cc2C1=O	Pf growth 96h 12µM (no result: Vaccinia mCherry, VACV Venus inh)
CCCCn1c(NCCN(C)C)nc2c1c(=O)[nH]c(=O)n2C	Pf growth 96h 4.7µM
CCN(CC)C(=O)CSc1nc2sc3c(c2c(=O)n1CCOC)CCC3	Pf growth 96h inconclusive, Pf growth 48h inconclusive
CCn1ncc2c(OCc3ccc(C#N)cc3)cc(C)nc21	Vaccinia mCherry inconclusive, Pf growth 96h 15µM, HCV inhibitor inconclusive (no result: Pf growth 48h)
c1ccc(COc2ncnc3c2ncn3CCCNCc2ccccn2)cc1	Vaccinia mCherry inconclusive, HCV inhibitor inconclusive (no result: Pf growth 96h, Pf growth 48h, NS1 inh)
Cc1ccc(-n2ncc3c2CC(C)(C)CC3NC(=O)c2ccccn2)cc1 (configuration not stated)	Pf growth 96h 15µM, HCV inhibitor inconclusive, VACV Venus inh inconclusive
Cc1c(Cl)cccc1NC(=S)NCCc1ccc(F)cc1	Pf growth 96h 13µM, Pf growth 48h inconclusive
CCN(C(=O)COC(=O)C12CC3CC(CC(O)(C3)C1)C2)c1c(N)n(Cc2ccccc2)c(=O)[nH]c1=O	none (no result: Vaccinia mCherry, Pf growth 96h, Pf growth 48h, NS1 inh, VACV Venus inh)
CCN(CC)S(=O)(=O)c1cc(NC(=O)C2CC(=O)N(Cc3ccccc3)C2)ccc1Cl (configuration not stated)	Pf growth 96h inconclusive, Pf growth 48h 10.4µM, HCV inhibitor 11.2µM (no result: Vaccinia mCherry, NS1 inh, VACV Venus inh)
CNCC(O)Cn1c2c(c3ccccc31)CCCC2 (configuration not stated)	Pf growth 48h 10µM, HCV inhibitor 10µM (no result: Vaccinia mCherry, VACV Venus inh)
CCOc1ccc(N(C)S(=O)(=O)c2ccc3[nH]cc(C(=O)NCCOC)c(=O)c3c2)cc1	Pf growth 48h inconclusive (no result: NS1 inh)
COc1cc(C(=O)NCC(c2cccs2)N2CCc3ccccc32)cc(OC)c1OC (configuration not stated)	Vaccinia mCherry inconclusive, Pf growth 48h inconclusive, HCV inhibitor inconclusive (no result: NS1 inh)
Cc1nc2ccccn2c1-c1ccnc(SCc2ccc(Cl)cc2)n1	Pf growth 96h 1.9µM, Pf growth 48h 5.9µM, HCV inhibitor inconclusive
COc1ccc(N(CC(=O)N2CCN(c3ccccc3)CC2)S(=O)(=O)c2ccc(C)cc2)cc1	Pf growth 96h inconclusive
O=C(CN1C(=O)CC(c2ccco2)Sc2ccccc21)Nc1ccc2c(c1)OCCO2 (configuration not stated)	HCV inhibitor 11.2µM
COc1cc(NC(=O)c2cc3c(=O)oc4ccc(C)cc4c3s2)cc(OC)c1OC	none (no result: Pf growth 96h, Pf growth 48h, NS1 inh, HCV inhibitor)
C[C@@]12C(=O)Nc3ccc(F)cc3C(=O)N1[C@H]1c3ccccc3OC[C@@H]1[C@@H]2c1ccccc1	VACV Venus inh inconclusive (no result: Pf growth 96h, Pf growth 48h, NS1 inh)
CC1C(=NO)C(C)C(c2ccc(N(C)C)cc2)NC1c1ccc(N(C)C)cc1 (configuration not stated)	Pf growth 96h 1.85µM, Pf growth 48h inconclusive
O=C(c1ccc(Cl)cc1)C1CCN(C(=O)c2ccc(F)cc2)CC1	Pf growth 96h 13µM (no result: Vaccinia mCherry, VACV Venus inh)
Cc1cc(N2CCOCC2)ccc1/C=C1\NC(=O)N(Cc2ccccc2F)C1=O	HCV inhibitor 4µM (no result: Vaccinia mCherry, NS1 inh, VACV Venus inh)
CCOc1ccc(N(CC(=O)N2CCN(c3ccccc3OC)CC2)S(=O)(=O)c2ccc(F)cc2)cc1	Vaccinia mCherry inconclusive, Pf growth 96h 0.93µM, Pf growth 48h inconclusive
Cc1ccc2sc(NC(=O)c3cccc(N4C(=O)CCC4=O)c3)nc2c1C	HCV inhibitor inconclusive
CCN1C(=O)[C@@H]2[C@@H](c3ccc(-c4ccc(Cl)c(Cl)c4)c(OC)c3)N3CCC[C@@]3(C(=O)OC)[C@@H]2C1=O	Pf growth 96h 0.83µM, Pf growth 48h 5.2µM, HCV inhibitor 10µM, VACV Venus inh inconclusive (no result: NS1 inh)
CCOc1ccc(C(=O)Nc2c(C(N)=O)oc3ccccc23)cc1	HCV inhibitor inconclusive
CC(=O)Nc1cccc(N2C(=O)CC(N3CCC(C(=O)N4CCCCC4)CC3)C2=O)c1 (configuration not stated)	none (no result: Vaccinia mCherry, Pf growth 96h)
N=c1c(C(=O)NCC2CCCO2)cc2c(=O)n3ccccc3nc2n1Cc1ccc(F)cc1 (configuration not stated)	Pf growth 96h inconclusive, Pf growth 48h inconclusive, HCV inhibitor inconclusive
CCCC(=O)c1c[nH]c(C(=O)N2CCOCC2)c1	none
Cc1cc(N2CCN(C(=O)Nc3ccc(F)cc3F)CC2)c2ccccc2n1	Pf growth 96h 15µM, Pf growth 48h 10µM, HCV inhibitor inconclusive
CCCN(CCC)CC(O)COc1ccc2c(c1)OCO2 (configuration not stated)	Pf growth 96h inconclusive (no result: Vaccinia mCherry, NS1 inh, VACV Venus inh)
CC(=O)Nc1ccc(NC(=O)C2CC(=O)N(Cc3ccccc3)C2)cc1 (configuration not stated)	Pf growth 96h inconclusive (no result: NS1 inh)
CCCCC(=O)N1c2ccccc2C(C)(c2ccccc2)CC1(C)C (configuration not stated)	none (no result: Pf growth 96h, Pf growth 48h, NS1 inh, HCV inhibitor)
COc1ccc(-c2nc(CSCC(=O)N3CCN(c4cccc(C)c4)C(C)C3)c(C)o2)cc1OC (configuration not stated)	Pf growth 96h inconclusive, Pf growth 48h inconclusive, HCV inhibitor 10µM
CCCCCN(C(=O)CCC(=O)OCc1ccc(C(C)C)cc1)c1c(N)n(CCCC)c(=O)[nH]c1=O	Pf growth 96h 10µM (no result: NS1 inh)
Cc1cc(C)cc(OCC(=O)N(Cc2ccc(C)o2)C2CCS(=O)(=O)C2)c1 (configuration not stated)	none (no result: Pf growth 96h, Pf growth 48h, NS1 inh, HCV inhibitor)
CC(=O)c1cc(-c2ccccc2)n(CC(=O)NCc2cccs2)c1C	none
Brc1ccc(-c2ccc(/C=N/Nc3nc(N4CCOCC4)nc(N4CCOCC4)n3)o2)cc1	Pf growth 48h 12µM, HCV inhibitor inconclusive (no result: NS1 inh)
COC(=O)c1ccc(/C=N/Nc2nc(-c3ccc(C)cc3)cs2)cc1	Vaccinia mCherry 13µM, VACV Venus inh inconclusive
O=C(CN1C(=O)COc2ccccc21)NCCC1=CCCCC1	none
COc1ccc(CNC(=O)CN2CCC(C(=O)c3ccc(OC)cc3)CC2)cc1	Pf growth 48h inconclusive, HCV inhibitor 13µM (no result: Vaccinia mCherry, Pf growth 96h, VACV Venus inh)
